Each structure is given as a SMILES string. ± gives the standard deviation of the averaged measurements.
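Further: TDF denotes transformed human dermal fibroblasts of mesenchymal origin.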

One assay relates to HCC1569. Put plainly: cell number relative to DMSO (% of DMSO); higher = more cells (less growth inhibition / toxicity). To be noted: concentration: 10 µM; 24 h. In a few lines: (§1)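 Compounds were applied at 10 µM for 24 h at 37 °C, in triplicate, to HCC1569 and TDF cells. The cells were then fixed and stained for H1.0, and nuclei were counterstained with DAPI. Nuclear H1.0 intensity or cell number is reported relative to the plate control as a percent, taking the median of replicates. Smoothing for positional effects was applied to HCC1569 values only.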
Turning to `COc1cc(NS(=O)(=O)c2ccc(N)cc2)nc(OC)n1` [Sulfadimethoxine], the cell number was determined as 103.

In the case of `CCCn1c(=O)c2[nH]c(-c3ccc(OCC(=O)Nc4ccc(C#N)cc4)cc3)nc2n(CCC)c1=O`, the cell number is 105.

Regarding `O=C(O)Cc1c[nH]c2ccccc12` [Indole-3-acetic acid], the cell number was determined as 100.

`CCC(=O)Nc1ccc2ncnc(Nc3cccc(Br)c3)c2c1`: the cell number was 89.4.

Take `Cc1cccc(Nc2ccccc2C(=O)O)c1C` [Mefenamic acid]: the cell number turned out to be 104.

Take `COC1=C(OC)C(=O)C(CCCCCCCCCCO)=C(C)C1=O` [Idebenone]: the cell number is 101.26 ± 0.079.

On to `Cl.Cl.NCCSSCCN` [Cystamine dihydrochloride], for which the cell number stood at 97.5.

Consider `CCCCCCCCCCCC=CCCCCCC(=O)O` [7(E)-Nonadecenoic acid], for which the cell number came to 98.7.

For `CC1CC2C(C(O)CC3(C)C2CCC3(O)C(=O)CO)C2(C)C=CC(=O)C=C12` (configuration not stated) [Methylprednisolone], the cell number is 99.4.

On to `COc1cc2nc(N3CCN(C(=O)C4CCCO4)CC3)nc(N)c2cc1OC` (configuration not stated) [Terazosin], for which the cell number worked out at 99.9.

The compound `O=C(Nc1nc2ccc(NC(=O)C34CC5CC(CC(C5)C3)C4)cc2s1)c1ccccc1` registered a cell number of 45.

Consider `CCOC(=O)C(CCc1ccccc1)NC(C)C(=O)N1CCCC1C(=O)O` (configuration not stated) [Enalapril], for which the cell number turned out to be 104.

As for `O=C(O)c1cc(=O)c2ccccc2[nH]1` [Kynurenic acid], the cell number was 107.

On to `O=C(CCN1CCN(C(=O)OCc2cc(Cl)cc(Cl)c2)CC1)c1ccc2[nH]c(=O)oc2c1`, for which the cell number stood at 70.5.

Consider `CC(C)NNC(=O)c1ccncc1.O=P(O)(O)O` [Iproniazid phosphate], for which the cell number came to 116.

In turn, `Cn1c(=O)[nH]c2ncn(C)c2c1=O` [1,7-Dimethylxanthine] came in with a cell number of 102.

The compound `Nc1ccccc1NC(=O)CCCCCCC(=O)Nc1ccccc1` [N~1~-(2-aminophenyl)-N~8~-phenyloctanediamide] gave a cell number of 98.8.

As for `CN1CCCC1CCOC(C)(c1ccccc1)c1ccc(Cl)cc1` (configuration not stated) [Clemastine], the cell number turned out to be 99.4.

Compound `C#CC1(O)CCC2C3C(C)CC4=C(CCC(=O)C4)C3CCC21C` (configuration not stated) [Tibolone] had a cell number of 100.

Take `CCn1c(=O)[nH]c2cc(Cl)c(Cl)cc21`: the cell number was determined as 99.9.

In turn, `CC1(C)CC(NC(=O)C(=O)Nc2ccc(Cl)cc2)CC(C)(C)N1` displayed a cell number of 104.

Consider `COC1=C(OC)C(=O)c2ccccc2C1=O` [2,3-Dimethoxy-1,4-naphthoquinone], for which the cell number is 74.6.

Compound `O=C(O)CCCC=CCC1C(O)CC(F)C1C=CC(O)C1Cc2ccccc2C1` (configuration not stated) gave a cell number of 103.

In the case of `CCCCN1CCCCC1C(=O)Nc1c(C)cccc1C` (configuration not stated) [Bupivacaine], the cell number was 97.9.

As to `NC(N)=Nc1nc(CSCCC(N)=NS(N)(=O)=O)cs1`, the cell number came out at 103.

Compound `Cc1oncc1C(=O)Nc1ccc(C(F)(F)F)cc1` [Leflunomide] showed a cell number of 103 ± 3.5.

`CCn1cc(C(=O)O)c(=O)c2ccc(C)nc21` [Nalidixic acid]: the cell number came to 102.

The next assay has as its system TDF. The assay is described as above. The conditions noted are these: concentration: 10 µM; 24 h. In a few lines: as §1
Consider `CC1OC(n2cc(F)c(=O)[nH]c2=O)C(O)C1O` (configuration not stated) [Doxifluridine], for which the cell number came out at 107.

Take `CC1=NN(c2ccccc2)C(=O)C1`: the cell number turned out to be 111.

As to `CCCCCCCCOC(=O)C=Cc1ccc(O)c(O)c1` [n-Octyl caffeate], the cell number is 78.8.

`Cl.O=C(OCCN1CCOCC1)C1(c2ccccc2)CCCCC1` showed a cell number of 111.

On to `CON(C)C(=O)[C@H](O)[C@H](Cc1ccccc1)NC(=O)c1cc2cc(Cl)ccc2[nH]1`, for which the cell number worked out at 110.

Regarding `O=C(C=Cc1ccc(O)c(O)c1)c1ccc(OC2OC(CO)C(O)C(O)C2O)c(O)c1O` (configuration not stated) [Marein], the cell number was 108.

Take `CCCCC(C)(C)C(O)C=CC1C(O)CC(=O)C1CC=CCCCC(=O)O` (configuration not stated) [16,16-Dimethyl-prostaglandin E2]: the cell number was found to be 110.

Regarding `CC(=O)Oc1ccccc1C(=O)Nc1ncc([N+](=O)[O-])s1` [2-{[(5-nitro-1,3-thiazol-2-yl)amino]carbonyl}phenyl acetate], the cell number was 95.5.

As to `CN1CCCCC1CCN1c2ccccc2Sc2ccc(S(C)=O)cc21.O=S(=O)(O)c1ccccc1` (configuration not stated) [Mesoridazine besylate], the cell number stood at 111.

On to `CN(C)[C@@H](CCOc1cccc2ccccc12)c1ccccc1.Cl`, for which the cell number came out at 92.4.

For the compound `NC(CCC(=O)NC(CS)C(=O)NCC(=O)O)C(=O)O` (configuration not stated) [Glutathione], the cell number was found to be 96.1.

In turn, `O=c1cc(-c2ccccc2)oc2cc(O)c(O)c(O)c12` [Baicalein] had a cell number of 92.95 ± 0.67.

Regarding `CC1COc2c(C3(N)CC3)c(F)cc3c(=O)c(C(=O)O)cn1c23` (configuration not stated) [Pazufloxacin], the cell number is 110.

In turn, `COc1cc(NS(=O)(=O)c2ccc(N)cc2)nc(OC)n1` [Sulfadimethoxine] registered a cell number of 109.

In the case of `CCCn1c(=O)c2[nH]c(-c3ccc(OCC(=O)Nc4ccc(C#N)cc4)cc3)nc2n(CCC)c1=O`, the cell number was 114.

In turn, `O=C(O)Cc1c[nH]c2ccccc12` [Indole-3-acetic acid] registered a cell number of 102.

In the case of `CCC(=O)Nc1ccc2ncnc(Nc3cccc(Br)c3)c2c1`, the cell number came out at 105.

`Cc1cccc(Nc2ccccc2C(=O)O)c1C` [Mefenamic acid] had a cell number of 107.

In turn, `COC1=C(OC)C(=O)C(CCCCCCCCCCO)=C(C)C1=O` [Idebenone] registered a cell number of 96.02 ± 0.62.

Take `Cl.Cl.NCCSSCCN` [Cystamine dihydrochloride]: the cell number was 107.

With `CCCCCCCCCCCC=CCCCCCC(=O)O` [7(E)-Nonadecenoic acid], the cell number stood at 104.

For `CC1CC2C(C(O)CC3(C)C2CCC3(O)C(=O)CO)C2(C)C=CC(=O)C=C12` (configuration not stated) [Methylprednisolone], the cell number is 102.

In the case of `COc1cc2nc(N3CCN(C(=O)C4CCCO4)CC3)nc(N)c2cc1OC` (configuration not stated) [Terazosin], the cell number was 87.9.

As to `O=C(Nc1nc2ccc(NC(=O)C34CC5CC(CC(C5)C3)C4)cc2s1)c1ccccc1`, the cell number is 20.4.

Compound `CCOC(=O)C(CCc1ccccc1)NC(C)C(=O)N1CCCC1C(=O)O` (configuration not stated) [Enalapril] gave a cell number of 106.

Regarding `O=C(O)c1cc(=O)c2ccccc2[nH]1` [Kynurenic acid], the cell number was found to be 106.

`O=C(CCN1CCN(C(=O)OCc2cc(Cl)cc(Cl)c2)CC1)c1ccc2[nH]c(=O)oc2c1` yielded a cell number of 104.

`CC(C)NNC(=O)c1ccncc1.O=P(O)(O)O` [Iproniazid phosphate] showed a cell number of 119.

`Cn1c(=O)[nH]c2ncn(C)c2c1=O` [1,7-Dimethylxanthine]: the cell number turned out to be 98.9.

Compound `Nc1ccccc1NC(=O)CCCCCCC(=O)Nc1ccccc1` [N~1~-(2-aminophenyl)-N~8~-phenyloctanediamide] showed a cell number of 89.4.

In turn, `CN1CCCC1CCOC(C)(c1ccccc1)c1ccc(Cl)cc1` (configuration not stated) [Clemastine] displayed a cell number of 97.3.

With `C#CC1(O)CCC2C3C(C)CC4=C(CCC(=O)C4)C3CCC21C` (configuration not stated) [Tibolone], the cell number was determined as 96.7.

Turning to `CCn1c(=O)[nH]c2cc(Cl)c(Cl)cc21`, the cell number came out at 94.4.

As to `CC1(C)CC(NC(=O)C(=O)Nc2ccc(Cl)cc2)CC(C)(C)N1`, the cell number was found to be 107.

The compound `COC1=C(OC)C(=O)c2ccccc2C1=O` [2,3-Dimethoxy-1,4-naphthoquinone] had a cell number of 36.2.

As for `O=C(O)CCCC=CCC1C(O)CC(F)C1C=CC(O)C1Cc2ccccc2C1` (configuration not stated), the cell number stood at 103.

`CCCCN1CCCCC1C(=O)Nc1c(C)cccc1C` (configuration not stated) [Bupivacaine] came in with a cell number of 108.

`NC(N)=Nc1nc(CSCCC(N)=NS(N)(=O)=O)cs1` returned a cell number of 110.

In the case of `Cc1oncc1C(=O)Nc1ccc(C(F)(F)F)cc1` [Leflunomide], the cell number was 107 ± 3.5.

In turn, `CCn1cc(C(=O)O)c(=O)c2ccc(C)nc21` [Nalidixic acid] returned a cell number of 98.7.

These data come from the supplement of paper PMC7156485.
